# Compound activity from PubChem.
# RORg inh = blocks mouse ROR gamma transcriptional activity; Drosophila S2 Gal4-RORgamma UAS-luciferase reporter, 20 h; hit rate 5.4% among 310,000; Potency, µM (highest dose often 53.6 µM), for inactives: top-dose activity change, negative = inhibition, actives largely listed as inhibitors; AID 2551; P51450; note: % is set by controls: 0 for no effect and ±100 for the full control effect; nearly all actives have a fitted effect of over 60% in size
# Target sequence (P51450 whole entry, looked up, the tested form may be a part): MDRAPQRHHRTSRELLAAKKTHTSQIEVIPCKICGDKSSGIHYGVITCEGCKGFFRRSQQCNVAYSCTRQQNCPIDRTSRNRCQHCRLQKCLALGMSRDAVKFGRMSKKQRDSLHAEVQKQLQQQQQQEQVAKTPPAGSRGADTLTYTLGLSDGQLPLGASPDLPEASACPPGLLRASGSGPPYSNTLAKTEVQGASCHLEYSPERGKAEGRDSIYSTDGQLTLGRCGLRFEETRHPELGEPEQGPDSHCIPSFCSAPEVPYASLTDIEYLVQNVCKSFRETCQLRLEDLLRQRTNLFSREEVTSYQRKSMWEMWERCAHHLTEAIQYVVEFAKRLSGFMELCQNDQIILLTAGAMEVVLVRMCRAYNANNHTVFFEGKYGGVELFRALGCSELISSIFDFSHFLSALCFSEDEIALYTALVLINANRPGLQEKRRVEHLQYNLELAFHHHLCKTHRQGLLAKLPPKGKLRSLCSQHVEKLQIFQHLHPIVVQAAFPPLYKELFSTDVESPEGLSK
#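 Using a luciferase readout, inhibitors were identified by reduced reporter activity in Drosophila cells coexpressing a copper-inducible Gal4–ROR gamma fusion and UAS-driven Photinus luciferase, incubated 20 hr after 700 uM copper sulfate.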
# KB-V1 MDR tox = KB-V1 MDR subline cytotoxicity | KB-V1 MDR cells viability, CellTiter-Glo, 72 h | Potency, µM (series often up to 46.1 µM), usual class: cytotoxic | hit rate 3.4% among 400,000 | AID 1347076; note: % is set by controls: 0 for no effect and ±100 for the full control effect; nearly all actives have a fitted effect of over 60% in size
#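 KB-V1, DMEM (no phenol red) + 10% FBS; cpd pin-transferred, titration series; 72 h, 37 degrees C; CellTiter-Glo, luminescence. Data normalized, curve-fit.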
# SW480 rerep = induces DNA re-replication in SW480 colon adenocarcinoma cells; SW480 DNA re-replication, Hoechst DNA content imaging, 48 h; Potency, µM (top dose mostly 46.1 µM), inactives show at the highest dose re-replication activation, actives largely listed as activators; hit rate 1.8% among 340,000; AID 624297; note: % of control where 0% means no effect; nearly all actives have a fitted effect of over 55% in size
#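 Cells (250 per well) received 23 nL compound or DMSO by pin tool and were kept 48 hr at 37 C, 5% CO2. Nuclei were then stained with Hoechst for 40 min and scanned for DNA content.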
# MCF10A rereplic = inducers of DNA re-replication in MCF 10A breast cells | MCF 10A DNA re-replication, Hoechst nuclear intensity, 48 h | Potency, µM (series often up to 46.1 µM), for inactives: top-dose activity, positive = re-replication, hits mostly activators | hit rate 2.9% among 350,000; note: % of control where 0% means no effect; nearly all actives have a fitted effect of over 50% in size
# KB-3-1 tox = KB-3-1 parental cell cytotoxicity. Potency, µM (series often up to 46.1 µM), actives largely listed as cytotoxic. hit rate 1.4% among 400,000. KB-3-1 viability, CellTiter-Glo ATP luminescence, 72 h; note: % is set by controls: 0 for no effect and ±100 for the full control effect; nearly all actives have a fitted effect of over 60% in size
#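 KB-3-1 cells, DMEM (no phenol red) + 10% FBS; compound by pin transfer, 72 h, 37 °C. Readout: CellTiter-Glo luminescence after 10 min. Data normalized, curve-fitted.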
# Gal4-VP16 FLuc = inhibits Gal4-VP16 luciferase reporter, ROR gamma counter-screen; AID 2546; Potency, µM (doses to about 53.6 µM), inactives show at the highest dose activity, negative = inhibition, actives largely listed as inhibitors; hit rate 3.5% among 310,000; Drosophila S2 Gal4-VP16 UAS-luciferase, luminescence, 20 h;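 note: Gal4-VP16 expression switched on by copper sulfate through the metallothionein promoter; % is set by controls: 0 for no effect and ±100 for the full control effect; nearly all actives have a fitted effect of over 50% in size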
# An asterisk follows results filed as active; i = inactive; ? = inconclusive; nt = no result given; [ ] = dose if it differs, or a comment. Only some compounds are listed: those with a hit (about 10% of all), similar ones and a draw of the others. Calls come from the whole dose curve; as a rule, active = well fitted curve in the direction sought with a large enough effect; inconclusive = small, poorly fitted or top-dose-only effect, or another doubt; inactive = no such curve, though single readings can be large; an effect the other way counts as inactive or inconclusive. Potency is the fitted concentration of half-maximal effect.
SMILES,RORg inh,KB-V1 MDR tox,SW480 rerep,MCF10A rereplic,KB-3-1 tox,Gal4-VP16 FLuc
COc1cc(C)c(CC/C(C)=C/C=C/C(C)=O)c(C)c1C,13.5%,nt,nt,nt,nt,-13.1%
C=CCNC(=O)C1CC1(c1ccc(C)cc1)c1ccc(C)cc1 (configuration not stated),?,?,0.6%,?,i,-6.0%
COc1ccc(C(C)=O)cc1COc1ccc(-n2cnnn2)cc1,-1.0%,20.6µM*,-5.4%,6.9%,i,3.1%
COc1cccc(CC(=O)Nc2c(C(=O)N3CCN(c4ccccc4F)CC3)oc3ccccc23)c1,nt,?,nt,nt,16.4µM*,nt
O=C(N/N=C/c1ccc[nH]1)c1cccc(Br)c1,2.82µM*,i,-2.4%,-0.6%,i,5.62µM*
O=c1cc(-c2ccccc2)[nH]n1-c1ccc([N+](=O)[O-])cc1,?,?,23.1%,14.6µM*,?,?
CC(C)(C)c1ccc(C(=O)NC(=S)NCc2ccco2)cc1,6.31µM*,i,7.5%,?,i,7.94µM*
Oc1ccc2ccccc2c1/C=N/Nc1ccccc1,?,i,-2.9%,9.3%,?,?
CCOC(=O)c1cc(-c2ccccc2)n(-c2cccc(C(=O)N(CC)c3ccccc3)c2)c1C,nt,i,nt,nt,i,nt
CCCCNC(=S)NNC(=O)c1ccc(Br)o1,0.794µM*,i,-8.5%,?,i,-25.4%
COc1ccc(NC(=S)Nc2cccc(C)n2)cc1,?,i,6.1%,17.6%,i,4.47µM*
O=C(N/N=C/c1cn(-c2cccs2)nc1-c1ccccc1)c1ccc(O)cc1,?,i,-0.3%,?,i,17.8µM*
O=C(NCc1ccccc1Br)C1CCCN(C(=O)N2CCOc3ccccc32)C1 (configuration not stated),nt,i,nt,nt,i,nt
NC(=O)c1ccc(Oc2cccc3cccnc23)c([N+](=O)[O-])c1,-3.1%,i,1.6%,-5.0%,i,-11.6%[10 µM]
CCCCC1C(=O)N(c2ccccc2)N(c2ccc(O)cc2)C1=O (configuration not stated),4.47µM*,i,?,?,i,5.62µM*
C/C(=N\Nc1nc(-c2ccccn2)nc2ccccc12)c1ccc(F)cc1,0.126µM*,?,?,7.2%,i,1.12µM*
CCOC(=O)C1=C(N)Oc2ccc3ccccc3c2C1c1cccnc1 (configuration not stated),?,11.2µM*,-0.7%[9.22 µM],?,?,-1.5%
Cc1c(NC(=O)C(F)(F)F)ccc2nc3c(=O)n(C)c(=O)n(C)c3nc12,nt,13µM*,nt,nt,i,nt
COc1cc(-c2nc3ccc(C)cn3c2Nc2ccc3c(c2)OCCO3)ccc1O,-22.3%,i,7.6%,20.6µM*,i,-0.5%
O=C(CNC(=O)c1ccc2c(c1)OCO2)N/N=C(Br)/C=C/c1ccccc1,?,i,?,9.2µM*,?,-55.4%
CC(C)(C)n1ncc2c(=O)n(CC(=O)NCc3ccco3)cnc21,?,?,10.3%,?,?,?
O=C(N/N=C/c1ccc(Cl)cc1)c1cc(-c2cccnc2)nc2ccccc12,1.0%,9.2µM*,4.11µM*,?,9.2µM*,-17.5%
CCC1CCCCN1CC(=O)Nc1cc(C)nn1-c1nc(C)cc(C)n1 (configuration not stated),0.398µM*,i,?,-5.2%,i,1.26µM*
COc1ccc(NC(=O)c2cccc(S(=O)(=O)N(C)c3ccccc3)c2)cn1,?,3.26µM*,-0.9%,16.0%,?,-9.9%
COc1ccc(C(=O)NC(=S)N2CCOCC2)cc1Br,1.26µM*,i,-0.7%,-2.3%,i,1.12µM*
SMILES,RORg inh,KB-V1 MDR tox,SW480 rerep,MCF10A rereplic,KB-3-1 tox,Gal4-VP16 FLuc
COc1ccc(NC(=O)NC2COc3ccccc3C2)cc1Cl (configuration not stated),nt,?,nt,nt,i,nt
C=CCn1c(SCc2ccc(C(=O)O)cc2)nc2sc(C)c(C)c2c1=O,3.98µM*,i,-0.5%,-4.6%,i,7.08µM*
CCC(C)(C)NC(=O)C(c1ccccc1F)N(Cc1ccco1)C(=O)c1csnn1 (configuration not stated),14.9%,18.4µM*,1.3%,10.6%,i,0.6%
O=C(CNC(=O)C1CCCCC1)OCCOc1ccccc1,nt,i,nt,nt,i,nt
COC(=O)C(Cc1ccccc1)NC(=O)c1ccc(C)cc1 (configuration not stated),13.0%,i,-56.0%,0.6%,i,-11.7%
O=C(O)c1ccc(N/N=C/c2ccc(-c3ccc(Br)cc3)o2)cc1,?,i,20.6µM*,?,i,-4.0%
O=C(CC(NC(=O)c1ccccc1)c1ccccc1)OCc1nc(-c2cccc(Cl)c2)no1 (configuration not stated),nt,i,nt,nt,?,nt
O=C(NCc1ccccc1)NC1CCCCC1,30.2%,i,11.8%,0.3%,i,18.8%
Cc1c(C(=O)NN2CCCCC2)nn(-c2ccc(Cl)cc2Cl)c1-c1ccc(Cl)cc1,24.3%[10 µM],nt,4.1%,13.3µM*,nt,-13.4%
O=C(/C=C/c1ccccc1)c1ccc(O)cc1,11.2µM*,nt,nt,nt,nt,?
COc1ccc2oc(=O)c(-c3csc(Nc4cccc(O)c4)n3)cc2c1,40.8%,?,?,23.1µM*,i,-15.1%
COc1cccc(Cn2c(=O)c(CCc3ccccc3)nc3cnc(N4CCN(C)CC4)nc32)c1,-25.4%,nt,nt,nt,nt,2.1%
COc1cc(CNC(C)(C)CO)cc(Br)c1OCc1ccccc1,0.9%,i,13.3%,17.4%,i,0.1%
